Data on 40 molecules can be found in PubChem BioAssay (NCI).

SMILES strings stand for the structures. This is part of a sample that, as a whole, favours compounds with a hit. Of some 79,000 tested, about 15% had one in any assay. Unmarked numbers belong to inactive results. Calls of active or inactive are those of the source. No stated cut-off is given here; in the data, active means growth inhibition above about 70%; inactive means the rest.

This experiment can be described thus: NCI Yeast Anticancer Drug Screen. Data for the mlh1 rad18 strain (AID 175). The note with it: S. cerevisiae mlh1 rad18 strain growth inhibition; at 50.0 µM; active compounds read high. The procedure, abridged: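 In this whole-cell yeast screen, a strain with altered DNA damage repair is challenged with compound, and its growth is measured against matched vehicle-treated controls.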
For the molecule `O=Cc1cc(O)ccc1[N+](=O)[O-]`, the growth inhibition was 16.1%.

`O=C(Nc1nc(C23CC4CC(CC(C4)C2)C3)cs1)c1cc2ccc(O)cc2oc1=O`: the growth inhibition is -16.6%.

For the molecule `Cc1ccccc1OCC(O)COC(=O)CCS(=O)(=O)O` (stereo not given), the growth inhibition was -6.3%.

Regarding `CC(=Nc1ccc(Cl)cc1)c1ccncc1`, the growth inhibition was -1.8%.

For the molecule `O=C1CC2C=CC(O)C(C1)C2` (stereo not given), the growth inhibition is -109%.

As for `O=C(Nc1ccn(CCI)c(=O)n1)c1ccccc1`, the growth inhibition was 26.1%.

On to `C/C=C/C1OCC(C)(C)CO1`, for which the growth inhibition was -1.5%.

`Cc1ccc2cccc(N)c2n1`: the growth inhibition was 7.2%.

Regarding `CC1(C)CC(=O)OC/C=C\CC(Cc2ccccc2)C(=O)C1` (stereo not given), the growth inhibition is 1.9%.

With `O=C(O)c1ccncc1C(=O)O`, the growth inhibition was 3%.

As to `CCOC(=O)C1(C)Sc2ccccc2N=C1c1ccccc1` (stereo not given), the growth inhibition was 17.6%.

As for `C[N+](C)(CCCN1C(=O)c2cccc3c(Br)ccc(c23)C1=O)Cc1ccc(Cl)c(Cl)c1`, the growth inhibition was 98% (active).

With `COC(=O)[C@@H]1[C@H](O)CC[C@H]2[C@@]1(C)CC[C@@H](C)[C@]2(COC(C)=O)CC(=O)c1ccoc1`, the growth inhibition is -45.8%.

Turning to `CC(=O)N(C(=O)CC(=O)N1N=C(C)C(N=Nc2cccc([N+](=O)[O-])c2)C1=O)c1ccc(Cl)cc1` (stereo not given), the growth inhibition is 2%.

Turning to `COc1cccc2c1C(CO)N1C(C#N)C3CC(C(=O)O)C(C1C2)N3C` (stereo not given), the growth inhibition is -2.45%.

Consider `CCn1c(=O)c(C(=O)O)c(Cl)c2cc3c(cc21)OCO3`, for which the growth inhibition is 38.2%.

On to `O=c1[nH]c(N2CCN(c3ccccc3)CC2)nc2cc3ccccc3cc12`, for which the growth inhibition is -16.9%.

With `CCN(CC)c1nc(Cl)nc(C(N)=O)c1N`, the growth inhibition is -10.4%.

`CCCC=Nc1ccccc1`: the growth inhibition was 13.1%.

For the molecule `COC(=O)c1sc(N2CCCC2)nc1N`, the growth inhibition is -1.85%.

Consider `COc1cc(N=Nc2c(Cl)cc([N+](=O)[O-])cc2Cl)c(OC)cc1N=Nc1ccc(N)nc1N`, for which the growth inhibition is 9.45%.

Turning to `CC1CCCC(C)C1O` (stereo not given), the growth inhibition is -14.1%.

Turning to `COc1ccc(/C=C/C(=N\NC(=O)c2ccccc2)c2sc(Nc3ccc([N+](=O)[O-])cc3)nc2C)cc1OC`, the growth inhibition is -9.85%.

With `CCCN(CCC)CC(O)CN(CCC)CCC`, the growth inhibition was -0.3%.

For `COc1cc2c(cc1OC)C1CC(CC(N)=O)(C(N)=O)CCN1CC2` (stereo not given), the growth inhibition was 17.5%.

Take `COC(=O)CCc1onc(Br)c1CCl`: the growth inhibition is 9.5%.

On to `CC(=O)OCCOCNC(=S)NCc1ccco1`, for which the growth inhibition was -10.3%.

For the molecule `CC(C)(O)C12CC3CC(CC(C3)C1)C2`, the growth inhibition is 0.2%.

On to `COc1cc([N+](=O)[O-])c(F)cc1F`, for which the growth inhibition was -3.1%.

For `O=[N+]([O-])c1ccc2c(c1)/C(=N/O)CCC2`, the growth inhibition is 4.05%.

In the case of `CN(C)CC(CN(C)C)C(=O)C(C)(C)C`, the growth inhibition was 13.8%.

With `COC(=O)C1C(COS(C)(=O)=O)ON2CCC(OC)(OC)C12` (stereo not given), the growth inhibition is 43.1%.

In the case of `NNC(=S)NC1CCCCC1`, the growth inhibition was 36%.

Consider `O=C(O)C(O)c1ccc(Cl)cc1Cl` (stereo not given), for which the growth inhibition was 1.35%.

Take `N#C/C(=C\NC(=S)Nc1ccc(S(=O)(=O)Nc2nccs2)cc1)C(=O)c1ccc2ccccc2c1`: the growth inhibition was 16.4%.

Regarding `COC(=O)CNC(=O)Nc1cc(N2C(=O)ON3C2C(C)(C)N(O)C3(C)C)ccc1C` (stereo not given), the growth inhibition is -22.6%.

As for `CN(C)C(=O)Sc1ccc(N(C)C)cc1`, the growth inhibition is -23.2%.

In the case of `C/C(=N/O)c1cccc([N+](=O)[O-])c1`, the growth inhibition is -7.15%.

On to `Cc1cn(C2CC(OC(=O)C(Cc3ccccc3)NC(=O)OCc3ccccc3)C(COC(=O)C(Cc3ccccc3)NC(=O)OCc3ccccc3)O2)c(=O)[nH]c1=O` (stereo not given), for which the growth inhibition is 14.3%.

With `Cc1cc2nc(CC(O)c3nc4cc(C)c(C)cc4[nH]3)[nH]c2cc1C` (stereo not given), the growth inhibition is 5.8%.
